Screening results: PubChem BioAssay, National Center for Advancing Translational Sciences (NCATS)
TDP1 block: TDP1 (human) enzyme inhibition | recombinant TDP1, AlphaScreen DNA substrate cleavage | Q9NUW8 | AID 485290 | 350,000 compounds, 0.28% hits | Potency, µM (top dose mostly 130 µM), inactives show at the top dose activity change, negative = inhibition, actives largely listed as inhibitors; also: potency is read from the fitted curve at half-maximal effect; % is scaled to controls: 0 for no effect and ±100 for the full control effect; nearly all actives have a fitted effect of over 40% in size
Target sequence (Q9NUW8 whole entry, looked up): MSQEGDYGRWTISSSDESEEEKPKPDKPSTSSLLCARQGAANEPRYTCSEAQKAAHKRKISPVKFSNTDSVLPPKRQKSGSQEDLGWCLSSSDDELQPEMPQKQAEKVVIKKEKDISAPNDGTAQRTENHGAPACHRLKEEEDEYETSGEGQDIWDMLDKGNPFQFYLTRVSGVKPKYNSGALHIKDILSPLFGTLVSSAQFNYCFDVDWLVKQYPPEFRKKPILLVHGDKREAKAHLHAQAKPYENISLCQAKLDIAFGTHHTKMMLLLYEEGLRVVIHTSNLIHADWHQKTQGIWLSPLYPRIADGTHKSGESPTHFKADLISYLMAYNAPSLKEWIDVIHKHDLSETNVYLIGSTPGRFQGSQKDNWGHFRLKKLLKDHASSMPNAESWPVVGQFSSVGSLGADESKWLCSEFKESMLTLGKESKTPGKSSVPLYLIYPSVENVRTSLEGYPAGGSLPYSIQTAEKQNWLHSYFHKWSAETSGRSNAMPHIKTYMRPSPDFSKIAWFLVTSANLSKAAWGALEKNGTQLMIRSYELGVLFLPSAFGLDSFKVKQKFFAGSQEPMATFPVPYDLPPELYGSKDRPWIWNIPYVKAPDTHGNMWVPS
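Steps: enzyme plus compound, 15 min RT; add biotin/phosphotyrosine-FITC oligonucleotide (15 nM final), react 5 min; add donor/acceptor beads (10 ug/ml final), 10 min; read AlphaScreen. Tdp1 at 1 nM final.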
DT40 TDP1 CPT: growth inhibition of DT40 Tdp1-/-;hTDP1 cells with camptothecin (screen for TDP1 inhibitors) | AID 686979 | 420,000 compounds, 12% hits | Potency, µM (series often up to 46.2 µM), for inactives: top-dose activity change, negative = growth inhibition, hits mostly inhibitors | chicken DT40 Tdp1-/-;hTDP1 cells + 20 nM CPT, ATP luminescence, 48 h; also: potency is read from the fitted curve at half-maximal effect; % is scaled to controls: 0 for no effect and ±100 for the full control effect; nearly all actives have a fitted effect of over 55% in size
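Chicken DT40 Tdp1-/- cells complemented with human TDP1, 400 cells/well, exposed to compounds plus 20 nM camptothecin for at least 48 h at 37 C; viability read as ATP content by CellTiter-Glo luminescence.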
DT40 TDP1 no CPT: qHTS for Inhibitors of human tyrosyl-DNA phosphodiesterase 1 (TDP1): qHTS in cells in absence of CPT. DT40 Tdp1-/- hTDP1 cells, no CPT, ATP luminescence, 48 h. Potency, µM (highest dose often 46.2 µM), inactives show at the highest dose activity change, negative = growth inhibition, most hits filed as inhibitors. 420,000 compounds, 15% hits; also: potency is read from the fitted curve at half-maximal effect; % is scaled to controls: 0 for no effect and ±100 for the full control effect; nearly all actives have a fitted effect of over 55% in size
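DT40 Tdp1-/-;hTDP1 cells, no CPT (DMSO vehicle only), 400 cells/well; compounds pin-transferred; ≥48 hr, 37 °C; CellTiter-Glo 30 min RT dark, luminescence read.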
IL-1B inflam inh: inhibitors of inflammasome signaling (IL-1 beta secretion). THP-1 LPS/ATP IL-1B secretion, AlphaLISA, 16 h; stronger effect = lower value. activity change, % at 57.5 µM. 360,000 compounds, 4.7% hits. AID 743279; in the data active = activity change below about -50%; inconclusive = mostly about -30% to -49%; also: % is scaled to controls: 0 for no effect and ±100 for the full control effect
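Secreted IL-1B measured by AlphaLISA bead assay after 16 h compound exposure of THP-1 cells; compounds (final up to 57.5 uM) added 1 h before LPS (250 ng/mL) and ATP (1.25 mM) stimulation; lower signal means less secretion.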
TGFb SMAD3 inh: inhibitors of TGF-b signaling. HepG2 CAGA-GFP TGF-b/SMAD3 reporter, GFP fluorescence, 18 h; TGF-beta stimulated, 500 pg/mL final. Potency, µM (highest dose often 46.1 µM), for the others: at the highest dose activity, negative = inhibition, usual class: inhibitors. 410,000 compounds, 1.2% hits. AID 588855; also: potency is read from the fitted curve at half-maximal effect; % is scaled to controls: 0 for no effect and ±100 for the full control effect; nearly all actives have a fitted effect of over 65% in size
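Inhibition of TGF-beta-driven CAGA-GFP reporter expression in HEPG2 cells is measured by cellular GFP fluorescence after 18 h stimulation with 500 pg/mL recombinant TGF-beta in 1% FBS medium at 37 degrees C.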
HepG2 viability: counter-screen for TGF-b inhibitors: cytotoxicity in HepG2 cells. HepG2 CAGA-GFP viability, ATP luminescence, 18 h. Potency, µM (doses to about 46.1 µM), for inactives: top-dose activity change, negative = cytotoxicity, usual class: cytotoxic. 410,000 compounds, 0.76% hits. AID 588856; also: potency is read from the fitted curve at half-maximal effect
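CellTiter-Glo luminescence gave cytotoxicity after 18 hours at 37 degrees C. The cells were HepG2 CAGA-GFP in 1% FBS DMEM, stimulated with 500 pg/mL TGF-beta after compound addition. %Activity was normalised to no-cell wells (complete cell-killing) and DMSO (no toxicity), and curves were fitted and classified.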
An asterisk follows results filed as active; ! = a repeat was not active; [ ] = dose if it differs, or a comment. Sampled rows, rich in hits. Any-hit rate of the full collection: about 18%. Unless noted, calls follow the shape of the dose curve; as a rule, active = well fitted curve in the direction sought with a large enough effect; inconclusive = small, poorly fitted or top-dose-only effect, or another doubt; inactive = no such curve, though single readings can be large; an effect the other way counts as inactive or inconclusive.

Screening CC(=O)c1ccc(-c2cc(C3C4C=CCC(C)C4C(=O)N3Cc3ccccc3)ccc2F)cc1 (centres undefined) returned TDP1 block 6.8%, TGFb SMAD3 inh 0.0% and HepG2 viability -6.3%.
O=C(c1ccc(-c2cccc(C(F)(F)F)c2)o1)N1CCCC(C(F)(F)F)C1 (centres undefined) was read as TDP1 block 0.5%[0.505 µM], DT40 TDP1 CPT inconclusive, DT40 TDP1 no CPT inconclusive, IL-1B inflam inh -2.9, TGFb SMAD3 inh -4.7% and HepG2 viability -15.7%.
For COc1ccc(-c2[nH][nH]c(=O)c2NC(=O)c2ccc(C)cc2)cc1 the results were DT40 TDP1 CPT -19.3%, DT40 TDP1 no CPT 12.6%, IL-1B inflam inh 37.5, TGFb SMAD3 inh -19.8% and HepG2 viability 3.8%.
COc1ccc(-c2nnc(NC(=O)Cc3ccccc3)s2)c(OC)c1 was read as TDP1 block 2.5%, DT40 TDP1 CPT -19.5%, DT40 TDP1 no CPT -29.2%, IL-1B inflam inh 14.7, TGFb SMAD3 inh -1.8% and HepG2 viability 9.2%.
`Cc1cccc(OCC(=O)N(Cc2cccs2)c2ccc(Cl)cc2)c1C` gave TDP1 block -13.0%, DT40 TDP1 CPT inconclusive, DT40 TDP1 no CPT inconclusive, TGFb SMAD3 inh inconclusive and HepG2 viability -30.8%.
For COc1ccc(C2SCCN2C(=S)Nc2ccc(Cl)cc2)cc1 (centres undefined) the results were TDP1 block 1.4%, DT40 TDP1 CPT -20.7%, DT40 TDP1 no CPT -11.9%, IL-1B inflam inh -5.9, TGFb SMAD3 inh inconclusive and HepG2 viability -7.5%.
Screening CC(C)CC(=O)Nc1nnc(CSCc2ccc(F)cc2)s1 returned TDP1 block 1.4%, DT40 TDP1 CPT -5.0%, DT40 TDP1 no CPT inconclusive, IL-1B inflam inh -12.4, TGFb SMAD3 inh -22.2% and HepG2 viability -15.5%.
Cc1ccc(Cl)cc1N1CCN(CCCNC(=O)Cn2ncc3c([nH]c4ccccc43)c2=O)CC1 was read as TDP1 block 0.0%, DT40 TDP1 CPT 14.6µM*, DT40 TDP1 no CPT 8.2µM*, TGFb SMAD3 inh 3.1% and HepG2 viability -22.0%.
`CC1(C)Cc2c(sc(NC(=O)COc3ccccc3)c2C#N)C(C)(C)N1` gave TDP1 block 1.2%, DT40 TDP1 CPT inconclusive, DT40 TDP1 no CPT -28.0%, IL-1B inflam inh -5.6, TGFb SMAD3 inh 0.1% and HepG2 viability 6.5%.
OC(COc1ccc(CNCCc2ccc(C(F)(F)F)cc2)cc1)CN1CCCCC1 (centres undefined) was read as TDP1 block -3.7%, DT40 TDP1 CPT 4.61µM*, DT40 TDP1 no CPT 5.8µM*, IL-1B inflam inh -23.6, TGFb SMAD3 inh inconclusive and HepG2 viability -101.0%.
Screening CCCCNc1ccc(C(=O)OCCN(C)C)cc1 returned TDP1 block 9.6%, DT40 TDP1 CPT 13µM*!, DT40 TDP1 no CPT inconclusive, IL-1B inflam inh 31.0, TGFb SMAD3 inh 4.1% and HepG2 viability -34.1%.
`CCOC(=O)C(C(=O)OCC)N(C#N)c1nc(N(C)C)nc(N(C)C)n1` gave TDP1 block -3.5%, DT40 TDP1 CPT 10.3%, DT40 TDP1 no CPT -11.6%, IL-1B inflam inh -99.7*, TGFb SMAD3 inh inconclusive and HepG2 viability -30.7%.
For Cc1ccc(C(C)C)c(OCc2nnc(SCC(=O)Nc3ncc(C)s3)n2C)c1 the results were TDP1 block 3.1%, DT40 TDP1 CPT 18.4µM*, DT40 TDP1 no CPT inconclusive, IL-1B inflam inh 13.3, TGFb SMAD3 inh 3.3% and HepG2 viability -14.1%.
For Clc1ccc(Nc2nc(-c3ccccc3)c3ccccc3n2)c(Cl)c1 the results were TDP1 block -2.2%[12.3 µM], DT40 TDP1 CPT -9.3%, DT40 TDP1 no CPT -1.1%, TGFb SMAD3 inh 2.4% and HepG2 viability 7.1%.
Screening CC(C)(C)C(=O)C1=C(O)C(=O)N(Cc2ccccc2)C1c1ccccc1F (centres undefined) returned DT40 TDP1 CPT -11.7%, DT40 TDP1 no CPT -3.9%, IL-1B inflam inh 20.8, TGFb SMAD3 inh -0.5% and HepG2 viability -4.2%.
For Cc1ccc(C(=O)Nc2cccc(C(F)(F)F)c2)cc1NC(=O)c1c[nH]c2cc(C(F)(F)F)ccc2c1=O the results were TDP1 block 0.9%, DT40 TDP1 CPT 5.17µM*, DT40 TDP1 no CPT inconclusive, IL-1B inflam inh 38.2, TGFb SMAD3 inh 7.4% and HepG2 viability 0.5%.
Screening CCc1ccc(Nc2cc(C(=O)NCCCN(C)c3ccccc3)c3ccccc3n2)cc1 returned TDP1 block 4.7%, DT40 TDP1 CPT inconclusive, DT40 TDP1 no CPT 13µM*, TGFb SMAD3 inh inconclusive and HepG2 viability -14.2%.
Screening O=C(NCc1cccnc1)C1CCN(Cc2cc3ccccc3n2Cc2ccccc2)CC1 returned TDP1 block 5.4%, DT40 TDP1 CPT inconclusive, DT40 TDP1 no CPT 13µM*, TGFb SMAD3 inh inconclusive and HepG2 viability -55.1%.
For COc1cc(O)c(C(CCN2CCCC2)c2ccc3c(c2)OCO3)c(OC)c1 (centres undefined) the results were TDP1 block 17.4%, DT40 TDP1 CPT 23.1µM*, DT40 TDP1 no CPT 23.1µM*, IL-1B inflam inh inconclusive, TGFb SMAD3 inh 2.5% and HepG2 viability -19.4%.
Screening O=C1[C@H]2[C@H]3[C@H](O)[C@H](O)C/C(=N/OCc4ccccc4)[C@@H]3CC[C@@H]2C(=O)N1C[C@@H]1CCCO1 returned TDP1 block 2.6%[21 µM].
COc1ccc(CNC(=O)CCCN2C(=O)CSc3c2c(C)nn3-c2ccccc2)cc1 was read as TDP1 block 4.5%, DT40 TDP1 CPT inconclusive, DT40 TDP1 no CPT inconclusive, TGFb SMAD3 inh -18.7% and HepG2 viability -16.5%.
For Cc1ccc(CN(Cc2ccco2)C(=O)COc2cccc(C)c2C)o1 the results were TDP1 block 4.7%, DT40 TDP1 CPT 16.4µM*, DT40 TDP1 no CPT 18.4µM*, TGFb SMAD3 inh -19.2% and HepG2 viability -57.6%.
For O=C(N/N=C/C(Cl)=C/c1ccccc1)c1ccncc1 the results were TDP1 block inconclusive, DT40 TDP1 CPT 9.2µM*, DT40 TDP1 no CPT 20.6µM*, IL-1B inflam inh -91.8*, TGFb SMAD3 inh -0.7% and HepG2 viability 3.2%.
`Fc1ccc(CN2CCc3nc(N4CCN(c5ccccc5F)CC4)ncc3C2)c(F)c1` gave TDP1 block 1.2%, DT40 TDP1 CPT -15.7%, DT40 TDP1 no CPT 0.6%, TGFb SMAD3 inh inconclusive and HepG2 viability -9.3%.
